High-throughput results deposited in PubChem BioAssay by National Center for Advancing Translational Sciences (NCATS).
Giardia FBPA inh: qHTS Assay for Inhibitors of Fructose-1,6-bisphosphate Aldolase from Giardia Lamblia. A8B2U2. purified Giardia FBPA. Potency, µM (top dose mostly 59.6 µM), most hits filed as inhibitors. 290,000 compounds, 0.71% hits; also: nearly all actives have a fitted effect of over 55% in size
Target sequence (A8B2U2 whole entry, looked up): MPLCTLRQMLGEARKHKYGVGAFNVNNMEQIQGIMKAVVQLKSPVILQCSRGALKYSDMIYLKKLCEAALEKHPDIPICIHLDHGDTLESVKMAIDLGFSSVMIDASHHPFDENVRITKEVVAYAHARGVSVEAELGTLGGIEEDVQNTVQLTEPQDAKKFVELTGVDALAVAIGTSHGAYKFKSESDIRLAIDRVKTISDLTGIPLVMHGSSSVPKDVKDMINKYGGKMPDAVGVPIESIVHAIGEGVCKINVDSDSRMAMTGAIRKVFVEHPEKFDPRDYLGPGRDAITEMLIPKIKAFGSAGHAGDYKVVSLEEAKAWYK
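Giardia FBPA (40 nM reagent) was preincubated 10 min at RT with compound (up to 57.5 uM final), then substrate plus GAPDH/TPI/NAD/arsenate coupling system with diaphorase/resazurin was added; resorufin fluorescence (525/598 nm) was read after 20 min.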
HCV inhibitor: qHTS Assay for Inhibitors of Hepatitis C Virus (HCV); 340,000 compounds, 3.4% hits; AID 651820, 2012; Potency, µM (highest dose often 41.8 µM), most hits filed as inhibitors; Huh7.5.1 HCVcc-Cre infection, luciferase reporter, 44 h
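1,000 cells/well; 4 h culture; + compound; + HCVcc-Cre (~0.5 moi); 44 h; luciferase substrate, RT 15 min; read 15 sec.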
HCMV inh: qHTS Assay for inhibitors of the human cytomegalovirus (HCMV) | HFF cells, HCMV-luciferase reporter, 72 h; active compounds read low | activity change, negative = inhibition, % at 57.5 µM | 410,000 compounds, 4.5% hits | AID 1259415, 2018; in the data active = activity change below about -60%; inconclusive = no clear call, values can overlap the other calls; inactive = above about -39%
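Cell-based, HFFs, 1000 cells/well, 16 h 37C; cpds in DMSO + HCMV-luc, MOI 1 PFU/cell; 72 h 37C; OneGlo luminescence after 5 min RT; norm. to buffer vs Salinomycin 10uM.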
Lassa entry inh: qHTS for Inhibitors of binding or entry into cells for Lassa Virus. 300,000 compounds, 1.2% hits. Potency, µM (series often up to 37.9 µM), most hits filed as inhibitors. Lassa virus pseudotype entry inhibition, cell reporter; calls by dose curve; tested in HEK293 cells; also: nearly all actives have a fitted effect of over 50% in size
MARV entry inh: qHTS for inhibitors of binding or entry into cells for Marburg Virus; Marburg virus pseudotyped entry inhibition, cell reporter; Potency, µM (series often up to 37.8 µM), actives largely listed as inhibitors; 300,000 compounds, 1.8% hits; AID 540276, 2011; calls by dose curve; tested in HEK293 cells
FMDV antiviral: High Throughput Screening for Foot and Mouth Disease Virus Antivirals. FMDV antiviral cell-based qHTS. Potency, µM (highest dose often 57.9 µM), actives largely listed as inhibitors. AID 1159524, 2015. 410,000 compounds, 1.2% hits; calls by dose curve; tested in HEK293T cells; also: read-out not given here; nearly all actives have a fitted effect of over 45% in size
Hits are given with their value; i = inactive; ? = inconclusive; nt = no result shown; [ ] = remark or other dose. An excerpt weighted towards active compounds, which were near 8.3% of everything screened. Unless noted, calls follow the shape of the dose curve; as a rule, active = well fitted curve in the direction sought with a large enough effect; inconclusive = small, poorly fitted or top-dose-only effect, or another doubt; inactive = no such curve, though single readings can be large; an effect the other way counts as inactive or inconclusive.

SMILES | Giardia FBPA inh | HCV inhibitor | HCMV inh | Lassa entry inh | MARV entry inh | FMDV antiviral
S=C(NCCc1ccccn1)Nc1ccc(Cl)cc1 | i | i | -77.9 | i | ? | i
Fc1cccc(NC(=S)NCCc2ccccc2)c1 | i | i | -78.6 | ? | ? | i
COc1cc(OC)c(/C=C2\C(=O)Nc3ccccc32)c(OC)c1 | nt | ? | i | nt | nt | 28µM
CS(=O)(=O)N(CC(=O)Nc1ccc(F)cc1F)C1CCCCC1 | i | i | i | i | i | i
CN(Cc1ccccc1)S(=O)(=O)c1nnc(NC(=O)c2ccccc2Cl)s1 | nt | nt | i | i | nt | i
Cc1ccc(-c2nc(SCCOc3ccccc3C)n3[nH]c(=O)cc3n2)cc1 | nt | nt | i | i | nt | i
CN(Cc1ccccc1)c1ncnc2[nH]ncc12 | nt | i | i | ? | i | i
O=C(CCCn1c(=O)c2cccn2c2cccnc21)NCc1ccccc1Br | nt | nt | i | i | nt | i
c1cncc(Nc2nc(-c3cccs3)cs2)c1 | i | 3.2µM | i | i | i | i
O=C(NCCc1ccc(F)cc1)c1cccc(NC(=O)c2ccccc2)c1 | i | 22.4µM | i | nt | nt | i
Cc1ccccc1CNC(=O)C1CCN(c2nnc(-n3c(C)ccc3C)s2)CC1 | nt | nt | i | i | i | i
CCC(=O)N1c2ccccc2CC1C(=O)NCCc1ccc(OC)c(OC)c1 (centres undefined) | nt | nt | i | i | nt | i
CCOC(=O)c1[nH]c(C)c(CCC(=O)Nc2cc(Cl)ccc2C)c1C | nt | nt | i | ? | nt | i
COc1ccccc1N1CCN(C(=O)c2ccc3[nH]c(C)c(C)c3c2)CC1 | i | i | i | nt | nt | i
OC(CNCc1ccccc1)Cn1ccc2ccccc21 (centres undefined) | i | 11µM | i | ? | ? | i
CCCCn1c(NC(=O)c2ccccc2Cl)c(C#N)c2nc3ccccc3nc21 | ? | i | -60 | i | 21µM | i
CCCCNC(=O)CSc1nc2cc3c(cc2c(=O)n1CCCC(=O)NCc1ccc2c(c1)OCO2)OCO3 | nt | nt | i | i | nt | i
CCCCN1CC(c2nc3ccccc3n2CCCCOc2ccccc2C)CC1=O (centres undefined) | nt | nt | -68 | i | ? | i
O=C1CCC(=O)N1c1ccccc1OS(=O)(=O)c1ccccc1 | nt | i | -97 | i | ? | i
COC(=O)N[C@@H](c1cccc(C)c1)C(C(C)=O)C(=O)OC (some centres undefined) | i | nt | nt | nt | i | nt
CN(C(=O)COC(=O)c1nc(Cl)c(Cl)c(Cl)c1Cl)C1CCS(=O)(=O)C1 (centres undefined) | i | 10µM | -99 | 5.6µM | ? | 16µM
Cc1cc(C(=O)Nc2c(C)nn(Cc3c(Cl)cccc3Cl)c2C)no1 | i | i | -61.9 | 5.8µM | 2.59µM | i
CCCCC/C=C\C\C=C/C=C/C=C/[C@@H](SC[C@H](N)C(=O)O)[C@@H](O)CCCC(=O)O | nt | nt | nt | nt | nt | i[0.463 µM]
Cc1ccc(NC(=O)CN2C(=O)COc3ccc(S(=O)(=O)N4CCCCC4)cc32)cc1N(C)C | nt | nt | i | i | nt | i
COC(=O)c1ccc(NC(=S)NCCc2cccc(C)c2)cc1 | i | 22.4µM | i | i | i | i
SMILES | Giardia FBPA inh | HCV inhibitor | HCMV inh | Lassa entry inh | MARV entry inh | FMDV antiviral
COc1cc(C2CC(=O)c3c([nH]c(C(=O)OC4CCCC4)c3C)C2)cc(OC)c1OC (centres undefined) | nt | nt | -98 | ? | ? | ?
COc1ccccc1NS(=O)(=O)c1cc(NC(=O)Nc2ccccc2)ccc1N1CCCCC1 | i | ? | i | ? | ? | i
COc1cccc(/C=N/n2c(-c3n[nH]c4c3CCC4)n[nH]c2=S)c1O | i | i | i | i | ? | i
COc1ccccc1N1CCN(C(=O)CSc2n[nH]c(-c3ccccc3Cl)n2)CC1 | nt | nt | i | i | nt | i
O=C(Nc1ccc(NC(=S)NC(=O)c2ccccc2Cl)cc1)c1cccc(Cl)c1 | nt | 25.1µM | i | ? | ? | i
CCOC(=O)C1=C[C@@H](CC)N(S(=O)(=O)c2ccc([N+](=O)[O-])cc2)[C@H]1c1ccccc1 | nt | nt | i | nt | nt | ?
Cc1cccc2c(=O)cc(CSc3ccccc3NC(=O)C(C)(C)C)[nH]c12 | nt | nt | i | i | nt | i
Cc1nn(Cc2ccccc2)c(C)c1NC(=O)c1cc(C(C)C)on1 | nt | nt | i | i | i | i
CC(NC(=O)c1cccc(Br)c1)c1ccccc1 (centres undefined) | i | i | -70 | i | ? | i
COc1ccc(-n2cc(CNCC3CC(=O)N(C4CC4)C3)c(-c3ccccc3Cl)n2)cc1 (centres undefined) | i | i | i | ? | 11.2µM | i
CC(C)=C1SC(N2CCCCC2)=NC1=O | i | i | i | i | i | i
O=C(NC1CCN(Cc2ccccc2)CC1)C1CCN(S(=O)(=O)c2ccc(Cl)cc2)CC1 | nt | 10µM | ? | ? | ? | ?
CCOc1ccc2[nH]c(C(=O)N/N=C/c3ccc(OC)cc3)cc2c1 | i | ? | i | ? | ? | i
CSc1ccc(CN(C)CC(=O)NCc2ccccc2)cc1 | i | i | -62.8 | ? | i | i
OCc1nc2ccccc2n1CC(O)Cn1ccc2ccccc21 (centres undefined) | i | i | ? | i | i | 28µM
COc1ccc(N2CCN(c3oc(-c4ccc(OC)c(OC)c4)nc3C#N)CC2)cc1 | i | i | i | i | i | ?
COCCN1CCN(C(=O)c2cnn(-c3nccc(-c4cc5ccccc5o4)n3)c2C2CC2)CC1 | nt | nt | nt | nt | nt | i
O=S(=O)([N-]c1nc2ccccc2nc1-[n+]1ccccc1)c1ccc(Cl)cc1 | i | i | -62 | i | i | i
OC(CN1CCNCC1)Cn1ccc2ccccc21 (centres undefined) | i | nt | nt | nt | nt | nt
COc1ccc(-c2oc3ccccc3c2C#CC(C)(C)O)cc1 | nt | 7.9µM | i | nt | nt | i
Cn1c(=O)c2nc(SCC(=O)Nc3cc(Cl)cc(Cl)c3)n(C)c2n(C)c1=O | nt | nt | i | i | nt | i
CCCCOC(=O)/C=C\C(=O)NC(N)=O | i | ? | i | ? | ? | 28µM
CN1CCN(CC(=O)Nc2ccccc2C(F)(F)F)CC1 | ? | i | i | nt | nt | i
COc1ccccc1-c1oc2ccccc2c1C#CCCO | nt | 14µM | i | nt | nt | i
O=C(c1ccccc1NS(=O)(=O)c1ccc2c(c1)OCCO2)N1CCOCC1 | i | i | i | i | i | nt
Cc1ccccc1-n1c(SCC(=O)Nc2ccccc2Cl)nc2n[nH]c(C)c2c1=N | i | ? | i | nt | nt | i
COc1ccc2c(c1)/C(=C/c1cnc[nH]1)C(=O)N2 | i | ? | -97 | ? | ? | i
